Compound activity (PubChem)
This is a sample that favours compounds with a hit; in the whole collection about 28% have one here.
CYP2C9 act – CYP2C9 (human) activation | recombinant CYP2C9, luciferin-H conversion, luminescence; stronger effect = higher value; factor 1 = untreated enzyme, 0 = blocked | activation factor at 5 µM | actives 1.4% (n = 96,000);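 active = activation factor of 2 or more for CYP2C9 at a 5 µM dose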;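 note: 0 = sulfaphenazole-blocked wells and 1 = vehicle-only wells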
Target sequence (P11712 whole entry, looked up): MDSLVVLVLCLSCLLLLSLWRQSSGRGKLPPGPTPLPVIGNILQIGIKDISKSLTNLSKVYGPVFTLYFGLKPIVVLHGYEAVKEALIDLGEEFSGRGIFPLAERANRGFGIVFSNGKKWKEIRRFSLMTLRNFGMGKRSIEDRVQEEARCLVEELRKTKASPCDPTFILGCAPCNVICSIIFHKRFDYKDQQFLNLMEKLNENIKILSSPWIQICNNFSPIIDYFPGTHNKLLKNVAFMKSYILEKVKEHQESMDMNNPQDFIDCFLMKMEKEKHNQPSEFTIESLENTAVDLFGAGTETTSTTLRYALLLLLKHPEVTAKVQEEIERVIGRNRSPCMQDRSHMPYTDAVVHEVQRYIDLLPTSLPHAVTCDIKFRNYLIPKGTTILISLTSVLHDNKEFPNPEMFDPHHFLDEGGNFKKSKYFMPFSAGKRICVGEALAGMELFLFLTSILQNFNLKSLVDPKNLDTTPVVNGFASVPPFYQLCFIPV
Mac1 fbg inh – inhibitors of human CD11b/CD18 binding to fibrinogen; inhibition, % at 10 µM; actives 0.54% (n = 93,000); K562 CD11b/CD18 adhesion to fibrinogen, ATPlite luminescence; Mn2+ added to activate the integrin; P05107+P11215; AID 1497;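 active = primary inhibition of 50% or more at 10 µM, then 40% or more on retest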
CYP2C9 inh – human CYP2C9 inhibition | CYP2C9 Supersomes, luciferin-H conversion, luminescence | P11712 | actives 20% (n = 96,000) | inhibition, % at 5 µM;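 active = blocking of liver enzyme CYP2C9 beyond about 50% at 5 µM, limit read from the data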
Mac1 fbg enh – enhancers of human CD11b/CD18 binding to fibrinogen. actives 0.07% (n = 93,000). K562 CD11b/CD18 adhesion to fibrinogen, ATPlite luminescence. P05107+P11215. activation, % at 10 µM;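 active = 10 µM primary screen giving 50% or more activity, confirmed by 40% or more on retest at that dose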
CYP2C19 activ – activators of human cytochrome P450 2C19. P33261. recombinant CYP2C19, luciferin-H EGE luminescence; stronger effect = higher value; 0 = fully inhibited enzyme, 1 = untreated enzyme. activation factor at 5 µM. 96,000 tested, under 10 active. AID 1025;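 active = activation factor of at least 2 at 5 µM in the primary screen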;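 note: 0 = wells with 2.5 mM tranylcypromine and 1 = vehicle-only wells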
CYP2C19 inh – human CYP2C19 inhibition. P33261. CYP2C19 Supersomes, luciferin-H EGE luminescence, 30 min. inhibition, % at 5 µM. actives 21% (n = 96,000);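 active = CYP2C19 inhibition above a set limit at 5 µM in the primary screen, cut at about 50% in these data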;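 note: plate controls were negative control wells for no effect and 2.5 mM tranylcypromine positive control for full effect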
Active calls of the source: *.

Cc1c(N2C(=O)c3ccccc3C2=O)c(=O)n(-c2ccccc2)n1C was read as CYP2C9 act 1.1, Mac1 fbg inh 7.3, CYP2C9 inh -5.5, Mac1 fbg enh -0.9, CYP2C19 activ 1.1 and CYP2C19 inh -10.6.
For O=C(CN(Cc1ccccc1)S(=O)(=O)c1ccc(F)cc1)NCCC1=CCCCC1 the results were CYP2C9 act 0.5, Mac1 fbg inh -10.2, CYP2C9 inh 45.6, Mac1 fbg enh -1.6, CYP2C19 activ 0.8 and CYP2C19 inh 19.2.
For CCCCOc1ccc(OCCCC)c2c1NC1(N2)C(=O)N(C(C)=O)c2ccccc21 the results were CYP2C9 act 0.8, Mac1 fbg inh 12.7, CYP2C9 inh 24.1, Mac1 fbg enh -0.5, CYP2C19 activ 0.5 and CYP2C19 inh 53.4*.
COc1cc(CC(=O)Nc2ncc(C)s2)cc(OC)c1OC was read as CYP2C9 act 0.5, Mac1 fbg inh -22.3, CYP2C9 inh 54.2*, Mac1 fbg enh 7.7, CYP2C19 activ 0.3 and CYP2C19 inh 73.2*.
For COc1ccc(OCCOC(=O)c2cccc(-n3cnnn3)c2)cc1 the results were CYP2C9 act 0.4, Mac1 fbg inh -37.9, CYP2C9 inh 58.1*, Mac1 fbg enh -2.4, CYP2C19 activ 0.3 and CYP2C19 inh 66.2*.
For CC(C)C1Cc2c(C#N)c(N)sc(=S)c2CO1 (centres undefined) the results were CYP2C9 act 0.2, Mac1 fbg inh -3.7, CYP2C9 inh 84.4*, Mac1 fbg enh 3.3, CYP2C19 activ 0.5 and CYP2C19 inh 50.9*.
CCOC(=O)c1ccc(NC2c3ccccc3C(=O)N2c2ccc(C)cn2)cc1 (centres undefined) was read as CYP2C9 act 0.9, Mac1 fbg inh -16.2, CYP2C9 inh 10.6, Mac1 fbg enh -2.8, CYP2C19 activ 1 and CYP2C19 inh 0.0.
`Cc1c(C(c2ccc([N+](=O)[O-])cc2)c2c(C)n(C)n(-c3ccccc3)c2=O)c(=O)n(-c2ccccc2)n1C` gave CYP2C9 act 1.2, CYP2C9 inh -18.4, CYP2C19 activ 1 and CYP2C19 inh -4.1.
`COC(=O)C1=C(C(=O)OC)SC(=C2C(=S)C(C)(C)N(C(=O)C3CC3)c3ccccc32)S1` gave CYP2C9 act 0.2, Mac1 fbg inh 2.8, CYP2C9 inh 77.7*, Mac1 fbg enh -1.6, CYP2C19 activ 0.3 and CYP2C19 inh 69.4*.
Screening Cc1nonc1NC(=O)CSc1nc2cc(Cl)ccc2c2c1CCCC2 returned CYP2C9 act 1.2, Mac1 fbg inh 6.1, CYP2C9 inh -16.9, Mac1 fbg enh 25.9, CYP2C19 activ 1.2 and CYP2C19 inh -20.1.
Screening COc1ccc(CNC(=S)N/N=C/c2ccc(OC)c(OC)c2)cc1 returned CYP2C9 act 0.4, Mac1 fbg inh 8.6, CYP2C9 inh 62.8*, Mac1 fbg enh 0.1, CYP2C19 activ 1 and CYP2C19 inh 4.9.
Screening Cc1noc(C)c1S(=O)(=O)N1CCC(C(=O)N2CCN(c3ccccc3Cl)CC2)CC1 returned CYP2C9 act 0.8, Mac1 fbg inh 5.5, CYP2C9 inh 16.2, Mac1 fbg enh -1.8, CYP2C19 activ 1 and CYP2C19 inh 0.3.
Screening CC(C)OCCCNc1ncnc2c1[nH]c1ccccc12 returned CYP2C9 act 0.6, Mac1 fbg inh 83.7*, CYP2C9 inh 35.2, Mac1 fbg enh -9.3, CYP2C19 activ 0.6 and CYP2C19 inh 44.8.
Screening COc1cc(C)c(Br)cc1S(=O)(=O)NCc1ccccc1 returned CYP2C9 act 1.4, Mac1 fbg inh -16.8, CYP2C9 inh -37.8, Mac1 fbg enh 6.2, CYP2C19 activ 0.3 and CYP2C19 inh 65.2*.
CC(C)(C)NC(=O)C1CCN(C(=O)c2ccc(-c3ccccc3)cc2)CC1 was read as CYP2C9 act 0.8, Mac1 fbg inh 29.1, CYP2C9 inh 15.4, Mac1 fbg enh 1.7, CYP2C19 activ 1 and CYP2C19 inh -4.2.
Screening CC1CCN(S(=O)(=O)c2cccc(C(=O)Nc3ccccn3)c2)CC1 returned CYP2C9 act 0.9, Mac1 fbg inh -3.0, CYP2C9 inh 10.1, Mac1 fbg enh 4.4, CYP2C19 activ 0.9 and CYP2C19 inh 6.4.
`Cc1ccc(-c2noc(CSc3nc(N)cc(N)n3)n2)cc1` gave CYP2C9 act 0.6, Mac1 fbg inh 42.2, CYP2C9 inh 41.4, Mac1 fbg enh -8.1, CYP2C19 activ 0.8 and CYP2C19 inh 24.5.
For COc1ccc2[nH]c(=O)c(CN(C(=O)C3CCCO3)c3ccc(C)cc3)cc2c1 (centres undefined) the results were CYP2C9 act 0.6, Mac1 fbg inh -2.8, CYP2C9 inh 38.9, Mac1 fbg enh -8.7, CYP2C19 activ 0.8 and CYP2C19 inh 21.4.
CC1CCCC(C)N1CCNC(=O)CCn1nc(-c2ccccc2)ccc1=O (centres undefined) was read as CYP2C9 act 1, Mac1 fbg inh 7.4, CYP2C9 inh -4.9, Mac1 fbg enh 2.7, CYP2C19 activ 1.2 and CYP2C19 inh -15.5.
For CN(Cc1ccccc1)C(=O)COC(=O)c1ccc(Cl)c(N)c1 the results were Mac1 fbg inh 11.6 and Mac1 fbg enh 4.6.
`O=C(CSCc1cccc(Br)c1)N/N=C/c1ccc2c(c1)OCO2` gave CYP2C9 act 0.4, CYP2C9 inh 55.3*, CYP2C19 activ 0.9 and CYP2C19 inh 12.5.
Screening CCOC(=O)Cc1csc(NC(=O)COc2ccccc2)n1 returned CYP2C9 act 0.5, Mac1 fbg inh -26.8, CYP2C9 inh 54.7*, Mac1 fbg enh 5.6, CYP2C19 activ 0.7 and CYP2C19 inh 28.5.
`CN(C(=O)c1cc2n(n1)C(C(F)(F)F)CC(c1ccco1)N2)c1ccccc1` (centres undefined) gave CYP2C9 act 0.9, Mac1 fbg inh 9.3, CYP2C9 inh 13.6, Mac1 fbg enh -0.4, CYP2C19 activ 0.7 and CYP2C19 inh 31.1.
For COc1cc(C2C(C#N)=C(N)Oc3cc(N(C)C)ccc32)cc2c1OCO2 (centres undefined) the results were CYP2C9 act 0.5, Mac1 fbg inh 11.7, CYP2C9 inh 54.8*, Mac1 fbg enh -0.8, CYP2C19 activ 0.5 and CYP2C19 inh 50.8*.
Cc1ccc(C(=O)Nc2ncc3c(Cl)cccc3n2)cc1 was read as CYP2C9 act 0.7, CYP2C9 inh 26.2, CYP2C19 activ 0.7 and CYP2C19 inh 34.2.
